G9a inh – inhibitors of human histone lysine methyltransferase G9a. G9a H3K9 monomethylation, AlphaScreen, 2 h. Potency, µM (titrated, usually from 102 µM), inactives show at the highest dose activity, negative = inhibition, actives largely listed as inhibitors. AID 504332. Q96KQ7. hit rate 8.8% among 350,000; note: potency is the fitted concentration of half-maximal effect; nearly all actives have a fitted effect of over 75% in size
Target sequence (Q96KQ7 913-1193 limits assumed): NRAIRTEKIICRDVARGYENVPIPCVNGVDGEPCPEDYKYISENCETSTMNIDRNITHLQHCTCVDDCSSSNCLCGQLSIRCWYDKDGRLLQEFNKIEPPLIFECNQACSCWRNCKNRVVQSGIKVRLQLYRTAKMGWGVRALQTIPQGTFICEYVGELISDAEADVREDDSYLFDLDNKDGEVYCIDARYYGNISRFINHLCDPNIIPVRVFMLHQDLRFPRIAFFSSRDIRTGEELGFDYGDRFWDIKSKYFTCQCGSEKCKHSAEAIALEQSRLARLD
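Signal arises when biotinylated H3K9 peptide, once monomethylated, bridges streptavidin donor and antibody-captured acceptor beads. Enzyme at 20 nM was preincubated 15 min with test compounds; peptide 500 nM and SAM 20 uM then reacted for 2 h.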
Sfp PPTase inh – blocks B. subtilis Sfp PPTase activity. Q9F4F7. Biochemical Sfp PPTase activity, qHTS. Potency, µM, for inactives: largest response in the series, negative = inhibition, most hits filed as inhibitors. hit rate 3.5% among 310,000. AID 1490;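 note: the enzyme is Sfp with the accession as filed and its product quenches rhodamine fluorescence; potency is the fitted concentration of half-maximal effect; 0% = enzyme reaction without inhibitor and -100% = no enzyme wells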
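Fluorescence-quenching assay with 15 nM Sfp, 5 uM rhodamine-CoA and 12.5 uM BHQ-2-labelled ybbR peptide in pH 7.6 Hepes/MgCl2 buffer. Enzyme was pre-incubated with compound for 15 min at room temperature. Rate was taken from the 30-min fluorescence change (525/598 nm).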
FBPA coupling cs – inhibits coupling enzyme system, counter-screen for aldolase hits; coupling enzyme system counterscreen, AmpLite Red fluorescence; activity change, negative = inhibition, % at 58.2 µM, hits read low; hit rate 0.67% among 290,000; in the data active = activity change below about -30%
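Fluorescence at 525 nm excitation and 598 nm emission measured inhibition of the coupled detection system without aldolase. Compounds (at 57.5 uM final) were preincubated 10 min at room temperature with coupling enzyme reagent before a 20 min substrate/AmpLite Red step.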
Tau ThT inhib – blocks human tau fibril formation measured by thioflavin T; recombinant tau K18 P301L, heparin-induced fibrillization, ThT fluorescence; Potency, µM (series often up to 57.4 µM), for the others: top-dose activity, negative = inhibition, hits mostly inhibitors; hit rate 2.1% among 270,000; note: potency is the fitted concentration of half-maximal effect; nearly all actives have a fitted effect of over 55% in size
Target sequence (P10636 561-689 P618L limits assumed): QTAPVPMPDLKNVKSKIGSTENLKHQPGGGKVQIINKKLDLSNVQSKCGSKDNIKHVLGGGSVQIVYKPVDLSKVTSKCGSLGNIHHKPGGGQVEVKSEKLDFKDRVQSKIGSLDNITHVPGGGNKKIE
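Aggregation was driven by heparin (20 uM final) acting on recombinant tau […] bearing P301L in 100 mM sodium acetate pH 7; fibrils were detected with Thioflavin T.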
Tau fluor counter – counter-screen for tau fibril formation inhibitors. tau K18 P301L (four-repeat tau fragment) Alexa594 fluorescence, heparin fibrillization. Potency, µM (doses to about 57.7 µM), for the others: at the top dose activity change, negative = decrease. hit rate 0.93% among 280,000. AID 1463; note: potency is the fitted concentration of half-maximal effect; nearly all actives have a fitted effect of over 55% in size
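Human K18 P301L tau (15 uM unlabeled plus 0.24 uM Alexa 594-labeled, final) in 100 mM sodium acetate pH 7 was mixed with compound and 20 uM heparin and incubated 6 hr at 37 C.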
Tau fibril FP – blocks human tau fibril formation measured by polarization. P10636. Potency, µM (titrated, usually from 57.7 µM), for inactives: at the highest dose activity, negative = inhibition, hits mostly inhibitors. AID 1468. hit rate 0.39% among 280,000. K18 P301L tau heparin fibrillization, Alexa594 FP, 6 h; note: potency is the fitted concentration of half-maximal effect; nearly all actives have a fitted effect of over 55% in size
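Recombinant K18 P301L […], labeled with Alexa 594 at 0.24 uM over 15 uM unlabeled; heparin inducer 20 uM final; 37 C, 6 hr; FP endpoint.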
* marks the source's active call; other numbers are inactive results; [ ] = another dose, or the depositor's remark. Rows were chosen to be rich in hits. Some 11% of all compounds tested hit in one or more screens of this group. Unless noted, calls come from the whole dose curve; as a rule, active = well fitted curve in the direction sought with a large enough effect; inconclusive = small, poorly fitted or top-dose-only effect, or another doubt; inactive = no such curve, though single readings can be large; an effect the other way counts as inactive or inconclusive. Unless noted, % is set by controls: 0 for no effect and ±100 for the full control effect.

Results for O=c1ccc(N=Nc2ccccc2)ccc1O ?
G9a inh: 45µM*; Sfp PPTase inh: -10%; FBPA coupling cs: 5; Tau ThT inhib: 4.5µM*; Tau fluor counter: inconclusive; Tau fibril FP: -3%

How did O=[N+]([O-])c1ccc(C=Nc2ccc(Cl)c([N+](=O)[O-])c2)s1 do in these assays?
G9a inh: -14%[59 µM]; Sfp PPTase inh: -5%; FBPA coupling cs: -34*; Tau ThT inhib: inconclusive; Tau fluor counter: -17%; Tau fibril FP: -6%

What do the screens show for `Cc1cc2c(s1)c1c(C)nn(Cc3ccc(F)cc3)c(=O)c1n2C`?
G9a inh: -1%[12.7 µM]

How did O=C(O)c1cc(-c2ccco2)nc2cc3ccccc3cc12 do in these assays?
G9a inh: 11µM*; Sfp PPTase inh: 11µM*; FBPA coupling cs: -6; Tau ThT inhib: inconclusive; Tau fluor counter: -12%; Tau fibril FP: -20%

How did O=C(c1ccc(Cl)cc1)N(Cc1ccco1)Cc1ccco1 do in these assays?
G9a inh: -46%[59 µM]; Tau ThT inhib: -4%; Tau fluor counter: 1%; Tau fibril FP: -4%

How did COc1ccc2oc(=O)cc(CN3CCN(c4ccc(F)cc4)CC3)c2c1 do in these assays?
G9a inh: -28%[59 µM]; Tau ThT inhib: -13%; Tau fluor counter: -24%; Tau fibril FP: -16%

What do the screens show for `COc1cccc(-c2nc(SCC(=O)Nc3ccc4c(c3)OCO4)c(-c3ccccc3)[nH]2)c1`?
G9a inh: 8.9µM*; Tau ThT inhib: inconclusive; Tau fluor counter: 7.9µM*[quencher]; Tau fibril FP: -6%

Results for Cc1ccc(-c2nnn(CC(=O)N(c3ccccc3)C(C(=O)NC(C)(C)C)c3cccs3)n2)o1 (centres undefined) ?
G9a inh: 1%[59 µM]; Sfp PPTase inh: -1%; FBPA coupling cs: 4; Tau ThT inhib: 1%; Tau fluor counter: 6%; Tau fibril FP: -13%

How did CCc1cnc2c(c1SCC(=O)c1ccc(Cl)cc1)c(=O)n(C)c(=O)n2C do in these assays?
G9a inh: inconclusive; Tau ThT inhib: inconclusive; Tau fluor counter: -14%; Tau fibril FP: -12%

What do the screens show for `CC(=O)c1cccc(NC(=O)CSc2nc3c(=O)n(C)c(=O)n(C)c3n2C)c1`?
G9a inh: 0%[59 µM]; Tau ThT inhib: -1%; Tau fluor counter: -8%; Tau fibril FP: -8%

What do the screens show for `O=c1c2c(-c3cccs3)csc2[nH]c(=S)n1-c1ccccc1`?
G9a inh: 40µM*; Sfp PPTase inh: 5%; FBPA coupling cs: 5; Tau ThT inhib: -16%; Tau fluor counter: -5%; Tau fibril FP: -2%

How did Cc1ccc(NC(=O)[C@H](CC(C)C)NC(=O)[C@@H]2Cc3ccccc3CN2)cc1 do in these assays?
G9a inh: 32µM*; Sfp PPTase inh: 17%

Results for O=C(CSc1nc(=O)n(Cc2ccco2)c2c1CCC2)Nc1ccccc1C(F)(F)F ?
G9a inh: 2%[59 µM]; Tau ThT inhib: -5%; Tau fluor counter: 0%; Tau fibril FP: -8%

Results for COc1cccc(/C=N/NC(=O)c2oc3nc(-c4ccccc4)cc(-c4ccco4)c3c2N)c1 ?
G9a inh: 32µM*; Sfp PPTase inh: -13%; FBPA coupling cs: -2; Tau ThT inhib: inconclusive; Tau fluor counter: -14%; Tau fibril FP: 5%

How did O=C(Cc1ccccc1)Nc1sc2c(c1C(=O)Nc1ccccc1Cl)CCCC2 do in these assays?
G9a inh: 7.1µM*; Tau ThT inhib: inconclusive; Tau fluor counter: -6%; Tau fibril FP: -5%

How did O=C1CS(=O)(=O)C2(C(=O)N(Cc3ccccc3Cl)c3ccccc32)N1c1ccc(F)cc1 (centres undefined) do in these assays?
G9a inh: inconclusive; Tau ThT inhib: -5%; Tau fluor counter: -11%; Tau fibril FP: -6%

Results for Cc1cccc(CNc2ncnc3ccc(-c4cccc(NS(C)(=O)=O)c4)cc23)c1 ?
Sfp PPTase inh: 18%; FBPA coupling cs: -9; Tau ThT inhib: inconclusive; Tau fluor counter: inconclusive; Tau fibril FP: 18µM*

What do the screens show for `C/C(=N/NC(=O)Cc1ccccc1)c1ccc(C)s1`?
G9a inh: 3%; Sfp PPTase inh: 1%; FBPA coupling cs: 3; Tau ThT inhib: 7%; Tau fluor counter: 6%; Tau fibril FP: 1%

What do the screens show for `Cc1cn(C)c(CC(=O)N2CCN(c3cccc(Cl)c3)CC2)c1C(=O)O`?
G9a inh: -34%[59 µM]; Tau ThT inhib: 0%; Tau fluor counter: 2%; Tau fibril FP: 1%

Results for CN1CCN(C(=O)c2ccc3c(=O)n(Cc4ccco4)c(=S)[nH]c3c2)CC1 ?
G9a inh: 45µM*; Sfp PPTase inh: -5%; FBPA coupling cs: 1; Tau ThT inhib: -15%; Tau fluor counter: -11%; Tau fibril FP: -3%

How did CCCCCCC1NC(C(=O)O)CS1 (centres undefined) do in these assays?
G9a inh: 7.1µM*; Sfp PPTase inh: 45µM*; FBPA coupling cs: 0; Tau ThT inhib: -22%; Tau fluor counter: -13%; Tau fibril FP: -7%

Results for O=C(c1ccco1)N1CCN(Cc2ccc(Cl)cc2)CC1 ?
G9a inh: 35µM*; Sfp PPTase inh: -29%; FBPA coupling cs: 1; Tau ThT inhib: -9%; Tau fluor counter: -8%; Tau fibril FP: 3%

How did CCOC(=O)c1c(C)[nH]c(CCC(=O)Nc2ccc(C)c(F)c2)c1C do in these assays?
G9a inh: 7%[59 µM]; Tau ThT inhib: -17%; Tau fluor counter: inconclusive; Tau fibril FP: 13%

How did CCOc1cc(/C=C2\CCC/C(=C\c3cc(Cl)c(O)c(OCC)c3)C2=O)cc(Cl)c1O do in these assays?
G9a inh: -7%[59 µM]; Sfp PPTase inh: 5%; FBPA coupling cs: 2; Tau ThT inhib: 8.9µM*; Tau fluor counter: inconclusive; Tau fibril FP: inconclusive

Results for C=C1C(=O)C=C2CN(C(=O)c3ccccc3)[C@@](Cc3ccc(OC)cc3)(C(=O)OC)[C@@H]12 ?
Sfp PPTase inh: 4µM*; FBPA coupling cs: -1; Tau ThT inhib: inconclusive; Tau fluor counter: -8%; Tau fibril FP: inconclusive

Results for CC1=CC(=O)C=C(C)C1=NOC(=O)/C=C\c1ccccc1 ?
G9a inh: -8%[59 µM]; Sfp PPTase inh: -9%; FBPA coupling cs: -16; Tau ThT inhib: 16µM*; Tau fluor counter: -17%; Tau fibril FP: inconclusive

Results for O=C(O)c1n[nH]c2c1CCCC2 ?
G9a inh: -27%[12.7 µM]; Sfp PPTase inh: -15%; FBPA coupling cs: 4; Tau ThT inhib: -3%; Tau fluor counter: 5%; Tau fibril FP: 7%

Results for CCCN1CC(O)=C(C#N)C1=O ?
G9a inh: -41%; Sfp PPTase inh: -4%; FBPA coupling cs: -1; Tau ThT inhib: 2%; Tau fluor counter: 0%; Tau fibril FP: 4%
